Common to all, as to experiment: NCI-60 one-dose screen, 48 h (100 = growth as untreated, 0 = no growth, -100 = all killed)
For one experiment, the system named is HCT-15 colon. Particulars: 10 µM unless noted.
The subject of a further experiment is HT29 colon. Particulars: 10 µM unless noted.
The next experiment concerns SNB-75 CNS. Particulars: 10 µM unless noted.
The next experiment concerns SNB-19 CNS. Particulars: 10 µM unless noted.
A further experiment has as its system U251 CNS. Particulars: 10 µM unless noted.
A further experiment deals with PC-3 prostate. The conditions noted are these: 10 µM unless noted.
The test system of another experiment is SK-MEL-5 melanoma. Particulars: 10 µM unless noted.
The next experiment deals with UACC-62 melanoma. The conditions noted are these: 10 µM unless noted.
The subject of another experiment is LOX IMVI melanoma. The conditions noted are these: 10 µM unless noted.
A further experiment relates to SK-MEL-28 melanoma. Particulars: 10 µM unless noted.
Another experiment has as its system SK-MEL-2 melanoma. Particulars: 10 µM.
The test system of another experiment is EKVX NSCLC. Particulars: 10 µM unless noted.
For the next experiment, the system named is SN12C renal. Particulars: 10 µM unless noted.
The test system of a further experiment is UO-31 renal. The conditions noted are these: 10 µM unless noted.
Another experiment deals with TK-10 renal. Particulars: 10 µM unless noted.
Another experiment concerns ACHN renal. Particulars: 10 µM unless noted.
Another experiment concerns CAKI-1 renal. The conditions noted are these: 10 µM unless noted.
The next experiment relates to CCRF-CEM leukemia. The conditions noted are these: 10 µM unless noted.
A further experiment has as its system MOLT-4 leukemia. The conditions noted are these: 10 µM unless noted.
The test system of another experiment is A498 renal. The conditions noted are these: 10 µM unless noted.

The panel holds about 83,000 compounds, 20% with a hit somewhere; the sample as a whole holds those more often.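 A percent growth of 40 corresponds to 60% growth inhibition; 0 means no net growth; -100 means all cells died. Active threshold: below 10.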 Values without a mark were called inactive. Active and inactive are the calls of the source.

With `CC(N)C(Cc1ccc(Cl)cc1)c1ccc(Cl)cc1` (stereo not drawn), the growth with HCT-15 colon is 69.3%; in the experiment on HT29 colon, -21.9% (active); in the experiment with SNB-75 CNS, 48.6%; in the experiment on SNB-19 CNS it was 82.4%; in the experiment with U251 CNS, 5.91% (active); in the experiment with PC-3 prostate, 37.5%. The growth was 90.1% in the experiment with SK-MEL-5 melanoma; 92.4% in the experiment with UACC-62 melanoma; 74.3% with LOX IMVI melanoma; 62.6% with SK-MEL-28 melanoma; -58% (active) in the experiment on SK-MEL-2 melanoma; 83.7% in the experiment with EKVX NSCLC. Further, the growth in the experiment with SN12C renal is 87%; in the experiment on UO-31 renal, 55.8%; with TK-10 renal, 45.5%; in the experiment with ACHN renal, 80.5%; in the experiment on CAKI-1 renal it was 59.6%; in the experiment on CCRF-CEM leukemia it was 65.6%. The growth with MOLT-4 leukemia is 34.9%.
For `CCN(CCN(C)C)C(=O)CNCc1cc(C(N)=O)ccn1`, the growth in the experiment on HCT-15 colon was 102%; in the experiment on HT29 colon it was 80%; with SNB-75 CNS, 98.6%; in the experiment with SNB-19 CNS, 104%; with U251 CNS it was 87.5%; in the experiment on PC-3 prostate, 79.5%. For the same molecule, the growth was 95.4% in the experiment with SK-MEL-5 melanoma; 105% in the experiment with UACC-62 melanoma; 99.5% in the experiment on LOX IMVI melanoma; 110% in the experiment on SK-MEL-28 melanoma; 94.8% with SK-MEL-2 melanoma; 104% in the experiment on EKVX NSCLC. Besides, the growth was 98.8% in the experiment with SN12C renal; 93.2% with UO-31 renal; 96.4% with TK-10 renal; 108% in the experiment with ACHN renal; 105% in the experiment with CAKI-1 renal; 93.6% in the experiment with CCRF-CEM leukemia. Further, the growth in the experiment on MOLT-4 leukemia was 99.8%.
In the case of `COC(=O)[C@]12CC[C@@H](C)[C@H](C)[C@@H]1C1=CC[C@@H]3[C@@]4(C)C(c5cnco5)=C[C@@](C)(CO)C4=CC[C@@]3(C)[C@]1(C)CC2`, the growth with HCT-15 colon is 29.8%; in the experiment with HT29 colon, 26.6%; with SNB-75 CNS, 77.1%; in the experiment on SNB-19 CNS, 65.7%; in the experiment with U251 CNS it was 61.8%; in the experiment on PC-3 prostate it was 12.6%. Also, the growth is 47.2% in the experiment on SK-MEL-5 melanoma; 65.3% with UACC-62 melanoma; 67.7% with LOX IMVI melanoma; 66.7% with SK-MEL-28 melanoma; 42.3% in the experiment on SK-MEL-2 melanoma; 41.2% with EKVX NSCLC. Also, the growth with SN12C renal is 55.9%; in the experiment with UO-31 renal, 44.1%; with TK-10 renal, 69.6%; in the experiment on ACHN renal, 25.4%; with CAKI-1 renal, 34%; in the experiment with CCRF-CEM leukemia, 35.5%. The growth in the experiment on MOLT-4 leukemia was 10.1%.
Turning to `CCN(CC)CCCC(C)Nc1cc(-c2ccc(C(F)(F)F)cc2)c(C#N)c2nc3ccccc3n12` (stereo not drawn), the growth in the experiment with HCT-15 colon is 3.48% (active); with HT29 colon it was -2.76% (active); with SNB-75 CNS, -56.1% (active); in the experiment with SNB-19 CNS, 34.9%; with U251 CNS, 3.09% (active); with PC-3 prostate it was 22.1%. Besides, the growth in the experiment with SK-MEL-5 melanoma was -89.9% (active); in the experiment on UACC-62 melanoma it was -67.3% (active); with LOX IMVI melanoma it was -80.6% (active); in the experiment on SK-MEL-28 melanoma, -64.7% (active); with SK-MEL-2 melanoma, 79.3%; with EKVX NSCLC, 35.6%. Besides, the growth in the experiment with SN12C renal is -30.3% (active); with UO-31 renal, -76.5% (active); in the experiment on TK-10 renal, 68.2%; with ACHN renal it was -65.2% (active); with CAKI-1 renal it was 52.2%; with A498 renal, 87.5%. The figures for the growth with CCRF-CEM leukemia and with MOLT-4 leukemia were -7.3% (active) and -28.2% (active), respectively.
In the case of `COc1cc(C(=O)NNC(=O)c2ccc(NC(=O)CCl)cc2)cc(OC)c1OC`, the growth in the experiment with HCT-15 colon was 86.4%; in the experiment on HT29 colon, 60.5%; in the experiment with SNB-75 CNS, 87.4%; in the experiment with SNB-19 CNS, 88.9%; in the experiment with U251 CNS, 11.1%; in the experiment with PC-3 prostate it was 66.1%. The growth is 77.9% in the experiment with SK-MEL-5 melanoma; 66.9% in the experiment with UACC-62 melanoma; 28.9% in the experiment with LOX IMVI melanoma; 86.9% in the experiment on SK-MEL-28 melanoma; 80.7% in the experiment on SK-MEL-2 melanoma; 92.4% in the experiment on EKVX NSCLC. The growth is 65.9% in the experiment with SN12C renal; 80.1% in the experiment on UO-31 renal; 107% in the experiment on TK-10 renal; 89.8% with ACHN renal; 98.2% in the experiment with CAKI-1 renal; 85.9% in the experiment on A498 renal. For the same molecule, the growth with CCRF-CEM leukemia is 33%.
As for `C=CCC(=O)N[C@H](/C=C/C(=O)O)Cc1ccc(-c2cc(Cl)cc(Cl)c2)cc1`, the growth with HCT-15 colon is 98.1%; with HT29 colon, 97.8%; in the experiment on SNB-75 CNS it was 87%; in the experiment with SNB-19 CNS it was 97.9%; in the experiment on U251 CNS, 83%; with PC-3 prostate it was 80.6%. Further, the growth is 95.7% in the experiment on SK-MEL-5 melanoma; 86.8% in the experiment on UACC-62 melanoma; 96.9% with LOX IMVI melanoma; 112% with SK-MEL-28 melanoma; 101% in the experiment with SK-MEL-2 melanoma; 95.9% with EKVX NSCLC. For the same molecule, the growth with SN12C renal is 100%; with UO-31 renal, 81%; with TK-10 renal, 104%; in the experiment on ACHN renal it was 102%; in the experiment on CAKI-1 renal, 86.3%; with CCRF-CEM leukemia, 102%. Besides, in the experiment on MOLT-4 leukemia, the growth is 91.2%.
Turning to `Nc1c(C(=O)c2ccccc2)sc2nc(-c3cccs3)cc(-c3cccs3)c12`, the growth was 31.2% with HCT-15 colon; 11.2% in the experiment on HT29 colon; 22.2% with SNB-75 CNS; 42.9% with SNB-19 CNS; 25.6% with U251 CNS; 33% in the experiment with PC-3 prostate. Moreover, the growth with SK-MEL-5 melanoma is 43.7%; in the experiment with UACC-62 melanoma it was 28.7%; in the experiment with LOX IMVI melanoma, 51.5%; in the experiment with SK-MEL-28 melanoma it was 64.9%; with SK-MEL-2 melanoma, 40.9%; in the experiment with EKVX NSCLC it was 62.2%. The growth is 59.5% in the experiment with SN12C renal; 60.5% with UO-31 renal; 81.6% in the experiment with TK-10 renal; 55.7% in the experiment on ACHN renal; 50.5% in the experiment with CAKI-1 renal; 40.1% with CCRF-CEM leukemia. In the experiment with MOLT-4 leukemia, the growth was 44.8%.
For the molecule `C=C1C(=O)O[C@H]2[C@H]1CC/C(CNC(=O)c1cc3cc(OC)ccc3[nH]1)=C\CC[C@@]1(C)O[C@@H]21`, the growth in the experiment on HCT-15 colon was -78.4% (active); in the experiment on HT29 colon, -70.9% (active); in the experiment with SNB-75 CNS, 51.4%; in the experiment with SNB-19 CNS, 44%; in the experiment with U251 CNS, 14.5%; in the experiment on PC-3 prostate it was -52.5% (active). The growth in the experiment with SK-MEL-5 melanoma was -39.2% (active); in the experiment with UACC-62 melanoma, -66.1% (active); in the experiment on LOX IMVI melanoma, -93.5% (active); with SK-MEL-28 melanoma it was -59.3% (active); with SK-MEL-2 melanoma, -42.7% (active); in the experiment with EKVX NSCLC, -55.9% (active). The growth in the experiment with SN12C renal is -38.5% (active); with UO-31 renal it was -75.8% (active); in the experiment on TK-10 renal, -83% (active); in the experiment with ACHN renal it was -76.2% (active); with CAKI-1 renal, -74.1% (active); with CCRF-CEM leukemia, -19.3% (active). In the experiment with MOLT-4 leukemia, the growth was -31% (active).
